PNC inhibitor: blocks assembly of the perinucleolar compartment. PC3M PTB-GFP, PNC prevalence imaging, 16 h; stronger effect = lower value. activity change (PNC), negative = inhibition, % at 10 µM. hit rate 3.1% among 140,000. AID 2417;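 active = readout at or below -70, meaning at least 70% loss of cells showing the perinucleolar compartment, a nuclear body marking cancer cells; inconclusive = readout between -30 and a set limit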
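Compounds are pinned in duplicate onto adhered PC3M cells stably expressing GFP-tagged PTB and incubated 16 h at 37 C. Cells are then fixed, nuclei stained with Hoechst, and PNC-positive cells counted.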
aGal spleen mod: alpha-galactosidase A (human) modulation | P06280 | AID 2107 | Potency, µM (titrated, usually from 80 µM), hits mostly inhibitors | human spleen homogenate, 4MU-alpha-Gal fluorescence, 40 min | hit rate 0.008% among 240,000
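Human spleen homogenate (1 ug) as enzyme source, 4-methylumbelliferyl-alpha-D-galactopyranoside 1 mM final, citrate/phosphate pH 5.0 with 0.01% Tween-20. Compounds 40 min at 37C, NaOH/glycine stop; fluorescence Ex 365/Em 440, Hill-fit AC50.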
GLA inh pH 4.5: blocks human alpha-galactosidase A at pH 4.5. purified enzyme, 4-MU-alpha-Gal fluorescence, pH 4.5. activity change, negative = inhibition, % at 105 µM. P06280. 230,000 tested, under 10 active
HPGD block: HPGD (human) dehydrogenase inhibition; Potency, µM, most hits filed as inhibitors; purified HPGD, NADH fluorescence kinetic, PGE2 substrate; hit rate 4.3% among 150,000; AID 894; active = well fitted inhibition curve with a large enough effect, not every such curve was filed as active; inconclusive = small, poorly fitted or top-dose-only effect, or another doubt; inactive = no such curve, though single readings can be large or run the other way
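20 nM HPGD preincubated 15 min at room temperature with compound in 50 mM Tris-HCl pH 8, 0.01% Tween 20. Started with 1 mM NAD+ and 30 uM prostaglandin E2; NADH fluorescence (360/450 nm) read 5 times over 30-s intervals, last minus first.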
ALOX12 inhib: 12-hLO (ALOX12) enzyme inhibition; purified 12-hLO, xylenol orange hydroperoxide absorbance; Potency, µM (doses to about 57.1 µM), actives largely listed as inhibitors; hit rate 0.12% among 150,000; also: nearly all actives have a fitted effect of over 55% in size
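Xylenol orange chromogenic assay: hydroperoxide from 12hLO oxidises Fe(II), giving red-shifted Fe(III)-XO absorbance. Conditions: 150 nM enzyme, 40 uM arachidonic acid, 25 mM Hepes pH 7.0, 0.01% Triton X-100, 30 min, room temperature.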
ALDH1A1 block: ALDH1A1 (human) enzyme inhibition; Purified ALDH1A1, NADH fluorescence, propionaldehyde substrate; Potency, µM (doses to about 75.3 µM), actives largely listed as inhibitors; AID 1030; P00352; hit rate 7.3% among 220,000; active = well fitted inhibition curve with a large enough effect, not every such curve was filed as active; inconclusive = small, poorly fitted or top-dose-only effect, or another doubt; inactive = no such curve, though single readings can be large or run the other way
Target sequence (P00352 whole entry, looked up): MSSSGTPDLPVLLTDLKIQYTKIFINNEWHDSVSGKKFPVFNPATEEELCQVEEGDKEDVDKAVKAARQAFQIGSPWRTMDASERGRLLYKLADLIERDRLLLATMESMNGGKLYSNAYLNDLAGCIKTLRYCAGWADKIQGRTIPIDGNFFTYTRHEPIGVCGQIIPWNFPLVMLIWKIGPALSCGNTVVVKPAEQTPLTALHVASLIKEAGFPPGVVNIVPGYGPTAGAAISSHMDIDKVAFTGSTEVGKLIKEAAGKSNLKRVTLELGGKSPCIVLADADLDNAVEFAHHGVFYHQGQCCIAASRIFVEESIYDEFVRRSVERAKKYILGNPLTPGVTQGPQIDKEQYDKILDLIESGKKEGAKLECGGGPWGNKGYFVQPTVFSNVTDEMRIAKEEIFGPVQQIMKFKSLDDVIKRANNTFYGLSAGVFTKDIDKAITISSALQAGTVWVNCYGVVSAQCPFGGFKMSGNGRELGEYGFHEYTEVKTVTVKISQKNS
Hits are given with their value; n = inactive; u = inconclusive; x = no result shown; [ ] = dose if it differs, or a comment. Most compounds without a hit are left out; they make up all but 10% or so of the library. Unless noted, calls follow the shape of the dose curve; as a rule, active = well fitted curve in the direction sought with a large enough effect; inconclusive = small, poorly fitted or top-dose-only effect, or another doubt; inactive = no such curve, though single readings can be large; an effect the other way counts as inactive or inconclusive.

SMILES	PNC inhibitor	aGal spleen mod	GLA inh pH 4.5	HPGD block	ALOX12 inhib	ALDH1A1 block
O=C(NNC(=S)Nc1ccccc1)NNC(=S)Nc1ccccc1	x	n	n	x	x	u
COc1cc(/C=C(\C#N)C(=O)NC(C)C)ccc1OCc1ccc(C(=O)O)cc1	x	n	n	x	x	u
CCOc1ccc(N(CCCCO)C(=S)NC(=O)c2ccc(C)c(Br)c2)cc1	x	n	n	x	x	22µM
COCC(=O)NC1CCN(CC(=O)Nc2ccc(OC)cc2[N+](=O)[O-])CC1	n	n	n	n	n	13µM
c1ccc(-c2cnc(SCCN3CCOCC3)n2CC2CCCO2)cc1 (stereo not drawn)	n	n	n	n	n	10µM
O=C(CCN1CCOCC1)NNC(=S)NC(=O)c1ccc(Br)cc1	x	n	n	x	x	u
COCCN(C(=O)Cc1cccs1)C(C(=O)NC1CCCC1)c1ccc(OC)c(OC)c1 (stereo not drawn)	x	n	n	x	x	n
COCc1cc(C)nc(Nc2ccc(C)cc2C)c1C#N	u	n	n	n	n	n
N#CC1(C#N)CC(C=O)=C(N)C1(C#N)CC(=O)C12CC3CC(CC(C3)C1)C2 (stereo not drawn)	n	n	n	n	n	18µM
CC(=O)c1cccc(NC(=O)Nc2ccc(C(=O)N3CCCC3)cc2)c1	n	n	n	1.12µM	n	14.1µM
CC(C)CCn1cnc2c(cnn2-c2ccc(F)cc2)c1=O	n	n	n	11µM	n	u
CCC[C@@H]1C[C@@]1(CCC)C(NC(=O)c1cccs1)c1ccc(Cl)cc1 (stereo partly drawn)	x	n	n	n	n	n
CCOC(=O)OCC1OC(C#CC(C)(C)C)C=CC1OC(=O)OCC (stereo not drawn)	x	n[17.5 µM]	x	x	x	n[13.5 µM]
CC1=NN(c2ccccc2)C(=O)/C1=C/c1cccs1	u	n	n	31.6µM	n	14.1µM
CCOC(=O)C1CCCN(C(=O)c2ccc(OC)c([N+](=O)[O-])c2)C1 (stereo not drawn)	-95	n	n	n	n	4.5µM
CC(C)(C)c1nc2ccccc2c2nnc(SCC(=O)NCc3ccco3)n12	n	n	n	16µM	n	25µM
CCN(c1ccc2c(c1)OCO2)S(=O)(=O)c1cc(Br)cc2c1N(C(C)=O)CC2	n	n	n	n	n	n
CCOC(=O)c1c(NC(=O)COc2cccc3c2CCN(C)C3=O)sc2c1CCC2	u	n	n	u	n	20µM
CCc1ccccc1NC(=O)CN(C)C(=O)CSc1nn(-c2ccc(F)cc2)c(=S)s1	u	n	n	n	n	u
Cc1c(/C=N/Nc2ccc(F)cc2)c(O)n(C)c(=O)c1C#N	x	n	n	x	x	3.5µM
COCCNc1ccnc(-c2c(C)noc2C)n1	x	n	n	n	n	n
CCCCC(=O)Nc1ccc(C(=O)NNC(=S)NC(=O)c2cccs2)cc1	u	n	n	x	n	25µM
Cc1ccc(NS(=O)(=O)c2cc(C(=O)Nc3cccc(N(C)S(C)(=O)=O)c3)ccc2C)c(C)c1	n	n	n	n	n	n
Cc1ccccc1NC(=O)Cn1cccc1	u	n	n	32µM	n	n
COC(=O)N1CCC[C@@]2(CCN(c3ccccc3)C2)C1	x	n	x	n	n	n
SMILES	PNC inhibitor	aGal spleen mod	GLA inh pH 4.5	HPGD block	ALOX12 inhib	ALDH1A1 block
COc1ccc(-c2nc3cnc(OC)nc3n(Cc3cccs3)c2=O)cc1	x	n	x	u	n	u
O=C(CN1CCOc2ccccc21)NCc1ccco1	-106	n	n	n	n	11µM
CCOC(=O)C1CCCN(C(=O)c2ccc(Cl)cc2)C1 (stereo not drawn)	x	n	n	x	x	n
c1ccc(C(c2cccc3c2ccc2ccccc23)[C@H](c2ccccc2)c2cccc3c2ccc2ccccc23)cc1 (stereo partly drawn)	x	x	x	n	x	n[13.5 µM]
Cc1ccc(-c2c(C(=O)N(C)Cc3ccccc3)oc(=O)c3ccccc23)cc1	n	n	n	n	n	1.78µM
CC1CN(Cc2ccccc2)c2ccccc2NC1=S (stereo not drawn)	n	n	n	n	u	n
CCn1ccnc1CN(C)Cc1cn(-c2cc(C)ccc2C)nc1-c1ccccc1	x	n	n	x	x	28.2µM
CC(C)Cn1c(SCC(=O)N2CCCc3ccccc32)nc2ccccc2c1=O	x	n	n	x	x	x
CN(C)CCCOC1C(C(O)CO)OC2OC(C)(C)O[C@@H]21 (stereo partly drawn)	x	n	n	n	n	n
CC(C)(C)N1CC(c2nc3ccccc3n2Cc2ccc(Cl)cc2)CC1=O (stereo not drawn)	n	n	n	n	n	n
Cc1cc(=O)oc2c1c(C)nn2-c1ccc(C(=O)OC(C)C)cc1	u	n	n	n	n	1.1µM
Cc1cccc(N2CCN(C(=O)c3ccc(NS(=O)(=O)c4c(C)noc4C)cc3)CC2)c1C	n	n	n	n	n	14µM
COc1cccc(C2=NO[C@@H]3C(=O)N(Cc4ccccc4)C(=O)[C@H]23)c1OC	-107	n	n	u	n	u
[N-]=C=C1C(=S)NC(=O)[C@H]([n+]2ccccc2)[C@H]1c1ccc(Cl)cc1	x	n	n	x	x	14µM
S=c1nc(-c2ccccc2)n(Cc2ccco2)c2c1CCCC2	n	n	n	u	n	10µM
O=C(CC1(c2ccc(Cl)cc2)C2CC3CC(C2)CC1C3)NCCO (stereo not drawn)	x	n	n	x	x	13µM
COc1ccc(C(=O)N/N=C/c2sc(=O)n(Cc3cccc(C(=O)O)c3)c2Cl)cc1	x	n	n	x	x	x
Nn1c(-c2ccccc2)nc2ccccc2c1=O	x	n	n	x	x	n
COc1ccc(N2CCN(c3nc4c(c(=O)n(C)c(=O)n4C)n3Cc3ccccc3)CC2)cc1	n	n	n	n	n	u
Cc1ccc(CNC(=O)c2cc3c(s2)CN(Cc2ccccc2)C3)cc1	x	n	n	x	x	n
Cc1ccc(NCCC(=O)c2ccc(Br)cc2)cc1	n	n	n	n	n	0.79µM
CCN(CC)CCCC(C)NC(=O)c1ccc(Cc2nc3ccccc3[nH]2)cc1 (stereo not drawn)	x	x	x	n	n	n

Screening results as filed in PubChem BioAssay.
